Reference: PubChem BioAssay AID2158 (National Center for Advancing Translational Sciences (NCATS), 2009)
Several values for one entry are separate records, joined by “and”; a condition that tells them apart may be missing. Identical values can stand only once. Inconclusive results are not listed. Unmarked numbers belong to inactive results. Activity calls are given as the source filed them. The call rests on the fitted dose curve; in most records, active means well fitted inhibition curve with a large enough effect; inconclusive means small, poorly fitted or top-dose-only effect; inactive means no such curve, though single readings can be large or run the other way.

Molecular target: Cruzipain (Trypanosoma cruzi) (UniProt P25779)
Sequence (P25779 123-467 limits assumed): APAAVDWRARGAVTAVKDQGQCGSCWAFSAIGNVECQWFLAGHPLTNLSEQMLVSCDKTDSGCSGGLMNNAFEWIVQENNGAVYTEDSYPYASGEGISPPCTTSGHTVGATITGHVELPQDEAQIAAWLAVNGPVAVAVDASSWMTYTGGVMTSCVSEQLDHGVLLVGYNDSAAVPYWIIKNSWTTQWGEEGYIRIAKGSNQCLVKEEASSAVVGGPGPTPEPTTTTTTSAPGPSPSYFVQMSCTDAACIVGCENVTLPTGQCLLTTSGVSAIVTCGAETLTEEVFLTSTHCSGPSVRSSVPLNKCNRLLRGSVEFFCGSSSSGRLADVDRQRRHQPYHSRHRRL
Experiment: Confirmation qHTS Assay for Inhibitors of Cruzain; further: nearly all actives have a fitted effect of over 40% in size;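 on activity change, negative = inhibition: plate controls were uninhibited enzyme control for no effect and buffer wells lacking enzyme for full effect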
Settings: purified cruzain, Z-FR-AMC fluorescence, 0.01% Triton
Experimental: Cruzain is a cysteine protease from the tropical parasite Trypanosoma cruzi. This assay protocol is a follow-up and confirmation of related AID 1478 (qHTS Assay for Promiscuous and Specific Inhibitors of Cruzain -- with detergent). Cruzain was assayed by the use of fluorogenic coumarin-based substrate Z-FR-AMC: proteolytic cleavage releases AMC, whose fluorescence is measured at 360 nm excitation and 450 nm emission. Purified cruzain was supplied by the labs of Prof. James McKerrow and Brian Shoichet, UC San Francisco. This assay had 0.01% Triton X-100 concentration. See following references for additional details: Jadhav A, et al. J Med Chem. 2010 Jan 14;53(1):37-51. Mott BT, et al. J Med Chem. 2010 Jan 14;53(1):52-60. Assay Provider: Shoichet, Brian; University of California, San Fancisco Screening Center PI: Austin, C.P. Screening Center: NIH Chemical Genomics Center [NCGC]
Buffer: 100 mM Sodium Acetate, pH 5.5, 5 mM DTT, Triton X-100 concentration: 0.01%. Reagents/Controls: Buffer in columns 3 and 4 as negative control (no enzyme). Substrate solution: 2 uM final concentration of Z-FR-AMC (catalog number I-1160, Bachem) dispensed throughout the plate. Enzyme: 1.5 nM Cruzain final concentration in columns 1, 2, 5-48. Column 1 is neutral (100% activity). Column 2 contained titration of covalent inhibitor K11777, starting concentration 1 mM, then 1:2 dilution in duplicate). Assay Steps: Three uL of enzyme or buffer were dispensed to 1536-well Greiner black solid bottom plates. Compounds and controls (23 nL) were transferred via Kalypsys PinTool. The plates were incubated for 15 min at room temperature, and then 1 uL of substrate solution was added to start the reaction. The plates were immediately transferred to and read 4 times every 30 seconds for 2 min on ViewLux High-throughput CCD imager (Perkin-Elmer) using 360 nm excitation and 450 nm emission fluorescence protocol. The fluorescence intensity difference between the third and the first time points (time lapse of 60 seconds) was used to compute reaction progress.
Potency means the concentration at half of the fitted maximal effect.

| SMILES | Potency | activity change, negative = inhibition |
| --- | --- | --- |
| O=C(/C=C/c1ccc2c(c1)OCO2)Nc1ccc(-n2nncc2-c2ccccc2)cc1 | 2.51 µM (active) | – |
| CC(C)(C)c1ccc(-c2nc(SCC(=O)Nc3ccc(Cl)cc3)[nH]c(=O)c2C#N)cc1 | 12.6 µM (active) | – |
| Clc1ccc(-c2nn3c(-c4cc(-c5ccccc5)n[nH]4)nnc3s2)cc1 | – | -13.4% |
| O=C(COC(=O)CNC(=O)C1CCCCC1)NC1CCCC1 | 12.6 µM (active) | – |
| Cc1ccc2[nH]c(=O)c(CN(Cc3ccco3)Cc3nnnn3Cc3ccco3)cc2c1 | – | -6.56% |
| N#Cc1nc(Nc2cc(F)cc(F)c2)nc(Nc2cc(F)cc(F)c2)n1 | 0.0794 µM (active) | – |
| Cc1ccc2[nH]c(=O)c(CN(Cc3ccccc3)Cc3nnnn3Cc3ccco3)cc2c1 | – | -19.4% |
| CN(c1ccccc1)c1nc(C#N)nc(N2CCOCC2)n1 | 1.26 µM (active) | – |
| C=CCNC(=O)c1ccc2nc(-c3ccco3)c(-c3ccco3)nc2c1 | 15.8 µM (active) | – |
| O=C(NCc1nnc(C(=O)Nc2ccc(C(F)(F)F)cc2Cl)o1)c1ccccc1 | – | -7.13% |
| N#Cc1nc(NC2CCCC2)c2ncn(-c3cc(F)cc(F)c3)c2n1 | 0.316 µM (active) | – |
| Cc1ccccc1OCC(=O)NCC(=O)OCC(=O)c1ccc(F)cc1 | – | -14.6% |
| CCCCNC(=O)c1ccc2nc(-c3ccco3)c(-c3ccco3)nc2c1 | 7.94 µM (active) | – |
| O=C(NCCCc1nc2ccccc2n1CCOc1ccccc1)C1CCCCC1 | – | -11.7% |
| CCOc1nc(C#N)nc(N2CCOCC2)n1 | 5.01 µM (active) | – |
| O=C(NCCc1nc2ccccc2n1CCCOc1ccccc1)C1CCCCC1 | 2.24 µM (active) | – |
| O=C(Cc1nnc(-c2nc3ccccc3[nH]2)o1)Nc1cc(C(F)(F)F)ccc1Cl | – | -0.284% |
| S=C(NC1CCCCC1)N(CCc1nc2ccccc2[nH]1)C1CCCC1 | 0.631 µM (active) | – |
| N#Cc1nc(N2CCOCC2)nc(N2CCOCC2)n1 | 3.55 µM (active) and 5.01 µM (active) | – |
| CCC(C)c1ccccc1OCCn1c(CCNC(=O)C2CCCCC2)nc2ccccc21 (stereo not given) | 10 µM (active) | – |

| SMILES | Potency | activity change, negative = inhibition |
| --- | --- | --- |
| CC(C)(C)c1ccc(C(=O)NCC(=O)OC(C(=O)Nc2cc(C(F)(F)F)ccc2Cl)c2ccccc2)cc1 (stereo not given) | – | -14% |
| CN1N/C(=C\c2ccccc2)N=C2C(=O)N(C)C(=O)N=C21 | 1.12 µM (active) | – |
| CC(C)N(CCC(=O)c1ccc2ccccc2c1)Cc1ccccc1 | 31.6 µM (active) | – |
| COc1ccccc1C(=O)NCC(=O)OCC(=O)c1cccc2ccccc12 | 31.6 µM (active) | – |
| O=C(Cc1ccccc1)NCC(=O)OCC(=O)c1cccc2ccccc12 | 25.1 µM (active) | – |
| O=C(Cn1cc(CNC(=O)c2ccccc2)nn1)Nc1cc(C(F)(F)F)ccc1Cl | – | 2.48% |
| CCSc1nnc(NC(=O)c2ccc(Br)s2)s1 | – | -4.82% |
| COc1ccc(OCCCn2c(CCNC(=O)C3CCCCC3)nc3ccccc32)cc1 | 1.41 µM (active) | – |
| O=C(Cc1ccccc1)NCC(=O)OCC(=O)c1ccc2ccccc2c1 | – | -9.73% |
| O=C(CNC(=O)c1ccccc1)OC(C(=O)Nc1cc([N+](=O)[O-])ccc1F)c1ccccc1 (stereo not given) | 12.6 µM (active) | – |
| C=CC(=O)c1ccc2ccccc2c1 | 25.1 µM (active) | – |
| CCCCNc1nc(C#N)nc(Nc2ccccc2)n1 | 0.891 µM (active) | – |
| CC1=CC(=NOC(=O)/C=C/c2ccccc2)C=C(C)C1=O | 3.98 µM (active) | – |
| O=C(NCCc1nc2ccccc2n1CCCOc1ccc2ccccc2c1)C1CCCCC1 | 1.12 µM (active) | – |
| CC(C)CC(OC(=O)CNC(=O)c1ccccc1)C(=O)Nc1cc(C(F)(F)F)ccc1Cl (stereo not given) | 7.94 µM (active) | – |
| CCOC(=O)N1CCC(=C2c3ccc(Cl)cc3CCc3cccnc32)CC1 | – | -13.4% |
| CCOc1ccc(-c2cc3nc(C4CCN(C(=O)OC(C)(C)C)CC4)c(C(=O)O)cn3n2)cc1 | – | -33% |
| CC(C)(C)OC(=O)Cc1nnc(-c2nc3ccccc3[nH]2)s1 | – | -9.29% |
| CC(C)(C)OC(=O)CC(=O)NNC(=O)c1cc2ccccc2[nH]1 | – | -2.89% |
| Cn1nc(-c2ccncc2)nc2c(=O)n(C)c(=O)nc1-2 | 0.891 µM (active) | – |
